The source of these data is PubChem BioAssay.

Assay [1] in a line: small molecules captured by biotinylated probe aFSTL3 – biochemical, small-molecule microarray, fluorescence 635/667, stem cell growth factor project, primary screen (AID 1064).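 Also: measures binding of the biotinylated anti-FSTL3 antibody to printed compounds.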 The conditions noted are these: higher = more signal.
The nature of assay [2]: binders from COS7 lysate, DM2A8 probe, primary screen, torsin A project, cell lysate, small-molecule microarray, fluorescence 635/667 (AID 1065). To be noted: higher = more signal, COS7 lysate expressing mutant human TOR1A.
Assay [3] can be described thus: small molecules captured by biotinylated probe aFGF2 – biochemical, small-molecule microarray, fluorescence 635/667, stem cell growth factor project, primary screen (AID 1067).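 Also: measures binding of biotinylated aFGF2 protein to printed compounds on slides; z-score merges feature fluorescence and signal-to-noise across triplicate slides.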 The conditions noted are these: higher = more signal.
Assay [4] can be described thus: small molecules captured by biotinylated probe aFGF10 – biochemical, small-molecule microarray, fluorescence 635/667, stem cell growth factor project, primary screen (AID 1071).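 Also: score merges 667 nm spot intensity and signal to noise from triplicate slides.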 The conditions noted are these: higher = more signal.
The target in assay [5] is Neurogenic locus notch homolog protein 2 (Homo sapiens) (UniProt Q04721). In words: small molecules binding Notch2 protein – biochemical, small-molecule microarray, 635 nm fluorescence, stem cell growth factors, primary screen (AID 1073). The conditions noted are these: higher = more signal.
The target of assay [6] is Pro-neuregulin-1, membrane-bound isoform (Homo sapiens) (UniProt Q02297). In words: small molecules binding neuregulin-1 protein – biochemical, small-molecule microarray, fluorescence 635/667, psychiatric disease protein project, primary screen (AID 1075).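 Also: score combines 667 nm spot fluorescence with signal to noise.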 To be noted: NRG1 binding, 635 nm fluorescence, higher = more signal.
Assay [7] deals with Neuregulin-1 EGF-like domain. In words: small molecules binding NRG1 EGF domain – biochemical, small-molecule microarray, 635 nm fluorescence, primary screen (AID 1081).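 Also: binding of the protein to compounds printed on small-molecule microarray slides.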 The conditions noted are these: higher = more signal.
Assay [8] can be described thus: FRG1 expression reporter modulators in myotubes – cell-based, C2C12 myotubes, firefly/Renilla luciferase, luminescence, FRG1 inhibition for FSHD, primary screen (AID 1084). To be noted: FRG1 promoter luciferase, higher = more signal, called active from +8 up or from −8 down.
Assay [9] can be described thus: small molecules captured by biotinylated probe aFST – biochemical, small-molecule microarray, fluorescence 635/667, stem cell growth factor project, primary screen (AID 1086).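 Also: score merges 667 nm fluorescence with signal-to-noise of each printed compound spot.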 To be noted: higher = more signal.
Assay [10] can be described thus: binders of probe aHhip on microarray, primary screen, stem cell growth factor project, biochemical, small-molecule microarray, fluorescence 635/667 (AID 1087).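 Also: score merges spot fluorescence at 667nm with spot signal to noise ratio.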 To be noted: higher = more signal.
Assay [11] concerns PRMT1 (protein arginine N-methyltransferase 1). In words: small molecules binding arginine methyltransferase PRMT1 – biochemical, small-molecule microarray, 635 nm fluorescence, primary screen (AID 1088).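 Also: binding of Prmt1 protein to compounds spotted on small-molecule microarray slides.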 The conditions noted are these: higher = more signal.
The nature of assay [12]: growth effects on S. cerevisiae YJM789 – YJM789 clinical isolate, OD600, 24 h, basal, primary screen (AID 1089).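 Also: growth of clinical yeast isolate S. cerevisiae YJM 789 seeded 1000 cells per well; test concentration not given here.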 To be noted: higher = more signal, called active from +8 up or from −8 down.
The nature of assay [13]: S. pombe growth modifiers, basal conditions – strain 972, OD600, 24 h, no modulator, primary screen (AID 1090).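 Also: basal condition with compound alone and no growth modifier present; test concentration not given here.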 The conditions noted are these: S. pombe 972 growth, higher = more signal, called active from +8 up or from −8 down.
Assay [14] in a line: budding yeast growth modifiers under rapamycin – strain BY4716, OD600, 96 h, primary screen (AID 1091). Also: test concentration not given here. To be noted: S. cerevisiae BY4716 + rapamycin, higher = more signal, called active from +8 up or from −8 down.
Assay [15] has as its target Torsin-1A-interacting protein 2 (Homo sapiens) (UniProt Q8NFQ8). In words: small molecules binding lysate-expressed LULL1 – cell lysate, human LULL1 lysate, 635/667 nm fluorescence, primary screen (AID 1092).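 Also: probe is lysate of COS7 cells overexpressing human LULL1; score merges per-feature 667 nm fluorescence with signal-to-noise.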 The conditions noted are these: small-molecule microarray, hLULL1 lysate binding, 635 nm fluorescence; higher = more signal.
Assay [16] is described as follows: optical density change of DRC41 E. coli – strain DRC41, OD650, 24 h, E. coli filamentation project, primary screen (AID 1093).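 Also: MC1000 strain lacking acrAB efflux and sulA so SOS filamentation is blocked; test concentration not given here.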 The conditions noted are these: E. coli DRC41 growth, higher = more signal, called active from +8 up or from −8 down.
Assay [17] in a line: probe aLefty2 binding to arrayed compounds – biochemical, biotinylated probe, 635/667 nm fluorescence, primary screen (AID 1094).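 Also: score merges spot fluorescence near 667 nm with spot signal-to-noise ratio.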 To be noted: small-molecule microarray, higher = more signal.
Assay [18] concerns Noggin (protein binding on small-molecule microarray). Description: small molecules binding Noggin protein – biochemical, 635/667 nm fluorescence, primary screen (AID 1095).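 Also: score merges 667 nm feature fluorescence with signal to noise over triplicate slides.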 The conditions noted are these: 635 nm fluorescence, higher = more signal.
In assay [19] the target is Neurogenic locus notch homolog protein 3 (Homo sapiens) (UniProt Q9UM47). In words: small molecules binding NOTCH3 protein – biochemical, 635/667 nm fluorescence, primary screen (AID 1096). The conditions noted are these: small-molecule microarray, 635 nm fluorescence, higher = more signal.
A short description of assay [20]: probe aEGFR binding to arrayed compounds – biochemical, biotinylated probe, 635/667 nm fluorescence, primary screen (AID 1097).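 Also: probe is a biotinylated anti-EGFR antibody binding compounds printed on slides; score combines fluorescence near 667 nm and signal to noise of each spot.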 To be noted: small-molecule microarray, higher = more signal.

SMILES strings stand for the structures. The source made the active and inactive calls.

Sequence of Pro-neuregulin-1, membrane-bound isoform (Homo sapiens) (Q02297 whole entry, looked up, the tested form may be a part, canonical isoform): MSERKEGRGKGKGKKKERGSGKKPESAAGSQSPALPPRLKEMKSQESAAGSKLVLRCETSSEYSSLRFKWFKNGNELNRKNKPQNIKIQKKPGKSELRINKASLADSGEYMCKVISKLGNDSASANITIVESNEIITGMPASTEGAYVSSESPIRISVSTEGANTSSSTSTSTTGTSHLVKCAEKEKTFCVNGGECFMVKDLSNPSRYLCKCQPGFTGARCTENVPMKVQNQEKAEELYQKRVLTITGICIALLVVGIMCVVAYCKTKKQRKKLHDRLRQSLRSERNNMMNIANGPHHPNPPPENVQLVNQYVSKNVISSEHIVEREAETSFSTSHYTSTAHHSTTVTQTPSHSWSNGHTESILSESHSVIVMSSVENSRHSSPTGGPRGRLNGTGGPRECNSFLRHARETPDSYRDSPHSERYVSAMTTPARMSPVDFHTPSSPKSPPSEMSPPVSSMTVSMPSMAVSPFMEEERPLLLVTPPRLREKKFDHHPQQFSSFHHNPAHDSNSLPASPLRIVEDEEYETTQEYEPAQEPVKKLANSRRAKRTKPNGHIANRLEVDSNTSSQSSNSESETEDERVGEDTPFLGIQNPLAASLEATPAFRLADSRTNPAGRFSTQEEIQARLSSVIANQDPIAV
Sequence of Neurogenic locus notch homolog protein 2 (Homo sapiens) (Q04721 whole entry, looked up, canonical isoform): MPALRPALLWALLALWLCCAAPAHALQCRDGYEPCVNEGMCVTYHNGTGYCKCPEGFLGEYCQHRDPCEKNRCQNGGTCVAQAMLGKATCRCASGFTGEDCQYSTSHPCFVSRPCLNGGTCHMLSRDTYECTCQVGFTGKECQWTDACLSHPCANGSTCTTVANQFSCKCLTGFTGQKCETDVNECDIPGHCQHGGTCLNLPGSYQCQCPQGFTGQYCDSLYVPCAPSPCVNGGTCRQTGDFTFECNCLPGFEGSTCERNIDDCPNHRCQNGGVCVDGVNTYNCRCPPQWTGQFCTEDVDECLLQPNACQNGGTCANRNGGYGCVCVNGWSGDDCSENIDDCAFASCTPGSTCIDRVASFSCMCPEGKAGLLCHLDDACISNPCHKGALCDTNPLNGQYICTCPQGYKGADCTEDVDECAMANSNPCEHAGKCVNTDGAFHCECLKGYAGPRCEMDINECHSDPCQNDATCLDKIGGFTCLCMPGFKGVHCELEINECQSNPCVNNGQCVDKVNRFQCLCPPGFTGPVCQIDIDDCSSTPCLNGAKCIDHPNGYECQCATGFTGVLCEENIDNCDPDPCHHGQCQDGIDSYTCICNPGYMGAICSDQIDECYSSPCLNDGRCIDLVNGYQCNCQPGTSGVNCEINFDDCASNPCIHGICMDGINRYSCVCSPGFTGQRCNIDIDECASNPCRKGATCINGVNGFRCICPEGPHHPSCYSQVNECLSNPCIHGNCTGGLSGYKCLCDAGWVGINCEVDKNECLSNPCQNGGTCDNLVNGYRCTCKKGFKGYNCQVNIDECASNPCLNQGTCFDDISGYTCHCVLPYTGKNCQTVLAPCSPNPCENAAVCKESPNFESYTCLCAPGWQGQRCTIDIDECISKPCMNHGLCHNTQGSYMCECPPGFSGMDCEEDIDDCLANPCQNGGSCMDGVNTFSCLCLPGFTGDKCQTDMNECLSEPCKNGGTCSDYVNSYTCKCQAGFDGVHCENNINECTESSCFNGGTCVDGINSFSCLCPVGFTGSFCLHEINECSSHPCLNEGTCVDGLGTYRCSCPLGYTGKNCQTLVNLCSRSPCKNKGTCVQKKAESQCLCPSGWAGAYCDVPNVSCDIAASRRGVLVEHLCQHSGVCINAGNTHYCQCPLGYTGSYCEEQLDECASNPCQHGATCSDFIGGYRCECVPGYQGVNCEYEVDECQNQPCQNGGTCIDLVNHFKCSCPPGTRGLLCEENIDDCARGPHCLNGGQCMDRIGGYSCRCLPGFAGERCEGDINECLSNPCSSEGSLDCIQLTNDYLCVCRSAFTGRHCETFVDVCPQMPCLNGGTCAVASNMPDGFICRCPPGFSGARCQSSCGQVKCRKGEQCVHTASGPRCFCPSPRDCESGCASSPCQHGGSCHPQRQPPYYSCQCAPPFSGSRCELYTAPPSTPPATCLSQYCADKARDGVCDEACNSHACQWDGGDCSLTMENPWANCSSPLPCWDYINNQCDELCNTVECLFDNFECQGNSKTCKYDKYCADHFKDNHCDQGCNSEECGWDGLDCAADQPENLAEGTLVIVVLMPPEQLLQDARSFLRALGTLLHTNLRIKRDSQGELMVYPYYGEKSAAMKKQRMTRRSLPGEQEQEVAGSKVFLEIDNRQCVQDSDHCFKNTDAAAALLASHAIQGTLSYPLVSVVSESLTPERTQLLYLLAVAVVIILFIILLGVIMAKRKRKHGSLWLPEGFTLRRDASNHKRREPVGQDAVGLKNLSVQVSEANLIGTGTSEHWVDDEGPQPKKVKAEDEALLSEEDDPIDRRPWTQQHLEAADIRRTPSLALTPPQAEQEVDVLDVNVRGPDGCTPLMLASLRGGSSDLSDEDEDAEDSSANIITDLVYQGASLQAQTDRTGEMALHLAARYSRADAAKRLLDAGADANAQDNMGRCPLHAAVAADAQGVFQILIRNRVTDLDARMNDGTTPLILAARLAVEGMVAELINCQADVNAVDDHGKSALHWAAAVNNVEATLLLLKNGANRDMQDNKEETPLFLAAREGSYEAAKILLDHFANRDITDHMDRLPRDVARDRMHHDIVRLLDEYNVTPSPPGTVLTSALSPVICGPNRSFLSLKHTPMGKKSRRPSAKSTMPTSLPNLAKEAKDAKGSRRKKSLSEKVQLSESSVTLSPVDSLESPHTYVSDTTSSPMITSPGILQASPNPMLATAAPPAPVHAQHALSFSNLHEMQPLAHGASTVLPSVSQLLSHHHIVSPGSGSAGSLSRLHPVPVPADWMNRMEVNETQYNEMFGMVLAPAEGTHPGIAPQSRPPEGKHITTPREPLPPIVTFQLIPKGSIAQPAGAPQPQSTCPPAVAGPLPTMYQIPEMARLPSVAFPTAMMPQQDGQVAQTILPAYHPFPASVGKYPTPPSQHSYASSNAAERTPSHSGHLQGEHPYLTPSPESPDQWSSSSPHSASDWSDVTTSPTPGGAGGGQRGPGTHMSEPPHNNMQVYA
Sequence of Torsin-1A-interacting protein 2 (Homo sapiens) (Q8NFQ8 whole entry, looked up): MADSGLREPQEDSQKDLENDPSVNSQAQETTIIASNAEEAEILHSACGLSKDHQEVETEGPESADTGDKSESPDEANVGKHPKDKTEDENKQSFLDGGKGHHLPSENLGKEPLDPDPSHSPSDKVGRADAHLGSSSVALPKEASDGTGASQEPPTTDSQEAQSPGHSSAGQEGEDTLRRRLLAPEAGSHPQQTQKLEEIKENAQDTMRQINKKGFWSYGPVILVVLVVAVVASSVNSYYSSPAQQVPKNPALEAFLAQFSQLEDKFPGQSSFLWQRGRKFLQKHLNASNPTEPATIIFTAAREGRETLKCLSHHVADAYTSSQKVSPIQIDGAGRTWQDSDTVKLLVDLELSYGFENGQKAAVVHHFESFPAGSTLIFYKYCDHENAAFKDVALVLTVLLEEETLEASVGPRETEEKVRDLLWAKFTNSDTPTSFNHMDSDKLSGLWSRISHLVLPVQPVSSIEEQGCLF

With `COc1ccc([Si](C)(C)[C@@H]2[C@@H](CC(=O)N3CCC[C@H]3CO)O[C@]3(C(=O)N(Cc4ccc(N5CCOC5=O)cc4)c4ccccc43)[C@H]2C)cc1`, the composite z-score is -0.29 in assay [1]; 0.59 in assay [2]; -0.155 in [3]; -0.0087 in assay [4]; 0.01 in assay [5]; 0.717 in [6]. For the same compound, the composite z-score in assay [7] was 1.01; in assay [9], 0.138; in assay [10] it was -0.0994; in assay [11], 1.45; in assay [15], 2.72; in assay [17] it was -0.242. The figures for the composite z-score in [18], in assay [19] and in assay [20] were 1.46, 0.912 and -0.188, respectively. Moreover, the z-score was -2.49 (inactive) in assay [8]; -3.35 (inactive) in assay [12]; -1.13 (inactive) in [13]; -0.356 (inactive) in [14]; 0.985 (inactive) in assay [16].

Turning to `CC1=C([C@H](O)CCc2ccccc2)[C@H](CO)n2c(=O)n(-c3ccccc3)c(=O)n2C1`, the composite z-score in [1] is -0.312; in [2], -0.322; in assay [3], -0.159; in assay [4], 0.0052; in [5] it was -0.371; in assay [6] it was -0.355. Further, the composite z-score in assay [7] was -0.56; in [9] it was -0.429; in [10], -0.236; in assay [11], -0.0416; in assay [15] it was -0.478; in assay [17], -0.355. The figures for the composite z-score in assay [18], in assay [19] and in [20] were 0.0865, -0.696 and -0.211, respectively. Besides, the z-score in [8] was -0.973 (inactive); in assay [12], -1.02 (inactive); in assay [13], -1.03 (inactive); in assay [14] it was -0.539 (inactive); in assay [16], 1.87 (inactive).

Regarding `N#Cc1ccc(C(O)C2C=CC3C(=O)NC(=O)C3N2Nc2ccc(Cl)cc2Cl)cc1` (stereo not given), the composite z-score in assay [1] was -0.0161; in assay [2] it was -0.0803; in [3], -0.101; in assay [4], 0.116; in assay [5], 1.45; in assay [6], 1.82. Further, the composite z-score is 0.649 in assay [7]; 0.119 in assay [9]; -0.146 in [10]; 0.156 in assay [11]; 3.39 in assay [15]; 0.103 in [17]. Also, the composite z-score in [18] was -0.185; in assay [19] it was 0.559; in [20], -0.0594. Also, the z-score in assay [8] is 1.79 (inactive); in assay [12], -2.93 (inactive); in [13], -0.615 (inactive); in assay [14] it was 0.448 (inactive); in assay [16], -0.343 (inactive).

Regarding `COC(=O)[C@@]1(Cc2ccc(F)cc2)[C@H]2c3cc(C(=O)N4CCCC4)n(CCc4ccccn4)c3C[C@H]2CN1C(=O)c1ccccc1`, the composite z-score in [1] is 0.319; in [2] it was -0.439; in assay [3], 0.165; in assay [4], 0.124; in [5], 1.43; in assay [6], 1.8. For the same compound, the composite z-score was 1.4 in assay [7]; 0.858 in assay [9]; -0.201 in assay [10]; -0.63 in [11]; 2.89 in [15]; 0.181 in assay [17]. Moreover, the composite z-score in assay [18] is -0.701; in [19], 0.572; in [20], -0.164. Moreover, the z-score in [8] is 1.23 (inactive); in assay [12], -0.0526 (inactive); in assay [13] it was 0.804 (inactive); in assay [14], 0.414 (inactive); in [16], -0.223 (inactive).

Take `O=C1O[C@@H](c2ccccc2)[C@@H](c2ccccc2)N2[C@@H](c3ccc(OCCO)cc3)[C@]3(C(=O)Nc4ccc(C#CC5(O)CCCCCC5)cc43)[C@@H](C(=O)Nc3nc4ccccc4s3)[C@H]12`: the composite z-score in assay [1] is -0.017; in assay [2], 1.17; in assay [3], 0.0649; in assay [4], 0.517; in assay [5], 1.46; in [6], 1.51. The composite z-score in assay [7] stood at 1.24; in [9], 0.397; in [10], 0.113; in [11], 1.55; in assay [15], 2.96; in [17], 0.0769. For the same compound, the composite z-score in assay [18] was determined as 1.18; in assay [19], 1.07; in assay [20] it was 0.191. Further, the z-score in [8] was 2.48 (inactive); in [12], 2.44 (inactive); in assay [13] it was 1.19 (inactive); in assay [14] it was 2.78 (inactive); in [16], 0.799 (inactive).
